Assay results reported in PMC7862700, “An all-to-all approach to the identification of sequence-specific readers for epigenetic DNA modifications on cytosine”.

Assays:
Test in all cases: DAPPL (digital affinity profiling via proximity ligation, sequencing); 10 mM Tris-HCl pH 7.5, 50 mM NaCl, 1 mM DTT, 4% glycerol, room temperature, 30 min; GST-TFs on glutathione beads, 16-mer random dsDNA library, 0.1% formaldehyde crosslink after washing; high values mean tight binding
Details in all cases: protein: recombinant; tags: N-terminal GST; dsDNA, one strand shown
FLI1 = molecular target: T1, FLI1 (Homo sapiens, UniProt Q01543 1-452)
T1 sequence: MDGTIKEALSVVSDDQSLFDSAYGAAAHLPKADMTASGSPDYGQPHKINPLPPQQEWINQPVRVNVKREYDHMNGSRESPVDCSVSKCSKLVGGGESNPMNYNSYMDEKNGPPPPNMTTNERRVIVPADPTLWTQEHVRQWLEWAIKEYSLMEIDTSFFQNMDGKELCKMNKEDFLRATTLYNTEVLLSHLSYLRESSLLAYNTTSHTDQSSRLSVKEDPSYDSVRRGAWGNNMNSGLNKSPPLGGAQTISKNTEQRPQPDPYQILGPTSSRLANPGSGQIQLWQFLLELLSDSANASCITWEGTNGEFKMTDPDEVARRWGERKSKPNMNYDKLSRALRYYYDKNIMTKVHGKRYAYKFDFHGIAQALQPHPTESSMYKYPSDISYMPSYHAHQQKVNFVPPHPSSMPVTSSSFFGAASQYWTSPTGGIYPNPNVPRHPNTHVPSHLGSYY
In short: (§1)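 A tag-only sample was pooled with DNA-barcoded human transcription factors that had been expressed in yeast as GST fusions and captured on glutathione beads. The pools were incubated for 30 min at room temperature with 200 nmole of a random double-stranded 16-mer DNA library in Tris/NaCl/DTT/glycerol buffer, then washed, crosslinked with 0.1% formaldehyde, proximity-ligated (BsaI/T4 ligase, 1 h, 37 °C), PCR-amplified and sequenced on an Illumina NextSeq500. Binding signal is each hexamer's read frequency for a factor divided by its frequency for the tag-only sample.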

ELK1 = molecular target: T2, ELK1 (Homo sapiens, UniProt P19419 1-428)
T2 sequence: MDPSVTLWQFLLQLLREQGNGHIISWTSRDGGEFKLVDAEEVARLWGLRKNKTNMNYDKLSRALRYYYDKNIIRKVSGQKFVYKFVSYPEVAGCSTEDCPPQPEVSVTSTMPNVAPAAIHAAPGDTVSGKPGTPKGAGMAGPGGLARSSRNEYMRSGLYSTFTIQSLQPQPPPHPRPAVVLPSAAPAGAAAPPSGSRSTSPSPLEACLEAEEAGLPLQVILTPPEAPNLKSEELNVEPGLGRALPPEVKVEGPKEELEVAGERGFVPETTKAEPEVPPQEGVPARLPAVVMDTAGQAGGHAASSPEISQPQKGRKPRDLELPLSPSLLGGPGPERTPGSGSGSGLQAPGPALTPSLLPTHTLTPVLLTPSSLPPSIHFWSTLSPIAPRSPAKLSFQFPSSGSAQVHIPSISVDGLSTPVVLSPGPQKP
In short: as §1

GABPA = molecular target: T3, GABPA (Homo sapiens, UniProt Q06546 1-454)
T3 sequence: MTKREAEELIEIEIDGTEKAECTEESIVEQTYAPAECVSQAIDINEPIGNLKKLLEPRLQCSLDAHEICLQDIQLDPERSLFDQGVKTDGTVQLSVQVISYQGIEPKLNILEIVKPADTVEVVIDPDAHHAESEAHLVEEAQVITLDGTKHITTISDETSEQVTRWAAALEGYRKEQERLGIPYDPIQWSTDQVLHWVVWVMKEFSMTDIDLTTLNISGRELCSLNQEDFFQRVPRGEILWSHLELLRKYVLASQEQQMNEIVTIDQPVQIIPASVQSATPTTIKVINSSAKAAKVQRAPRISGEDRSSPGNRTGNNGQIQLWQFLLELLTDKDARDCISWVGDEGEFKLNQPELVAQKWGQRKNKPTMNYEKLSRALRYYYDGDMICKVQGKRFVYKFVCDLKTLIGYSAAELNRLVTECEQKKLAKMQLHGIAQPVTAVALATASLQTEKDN
In short: as §1

ERG = molecular target: T4, ERG (Homo sapiens, UniProt P11308 1-479)
T4 sequence: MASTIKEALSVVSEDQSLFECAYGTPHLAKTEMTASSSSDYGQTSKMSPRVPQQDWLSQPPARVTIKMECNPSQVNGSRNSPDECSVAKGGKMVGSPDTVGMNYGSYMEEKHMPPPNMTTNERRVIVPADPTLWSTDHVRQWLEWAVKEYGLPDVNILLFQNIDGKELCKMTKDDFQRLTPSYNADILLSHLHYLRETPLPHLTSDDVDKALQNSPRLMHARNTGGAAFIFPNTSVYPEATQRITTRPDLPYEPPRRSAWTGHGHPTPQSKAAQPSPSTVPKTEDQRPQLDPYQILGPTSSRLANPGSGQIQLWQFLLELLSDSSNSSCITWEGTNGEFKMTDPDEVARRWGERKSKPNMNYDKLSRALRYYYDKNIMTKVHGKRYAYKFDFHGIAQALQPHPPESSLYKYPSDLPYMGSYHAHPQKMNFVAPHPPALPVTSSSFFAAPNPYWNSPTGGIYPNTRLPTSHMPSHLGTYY
In short: as §1

ELF1 = ELF1 (Homo sapiens, UniProt P32519 1-619)
In short: as §1

EHF = molecular target: T5, EHF (Homo sapiens, UniProt Q9NZC4 1-300)
T5 sequence: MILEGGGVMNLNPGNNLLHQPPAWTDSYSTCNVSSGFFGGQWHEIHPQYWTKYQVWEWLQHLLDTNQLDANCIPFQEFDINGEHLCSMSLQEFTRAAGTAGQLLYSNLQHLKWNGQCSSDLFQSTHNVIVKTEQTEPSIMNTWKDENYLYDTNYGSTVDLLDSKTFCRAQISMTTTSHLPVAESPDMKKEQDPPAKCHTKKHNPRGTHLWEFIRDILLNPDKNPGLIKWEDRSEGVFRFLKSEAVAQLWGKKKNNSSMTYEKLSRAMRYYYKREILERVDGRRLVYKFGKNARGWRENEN
In short: as §1

SPI1 = SPI1 (Homo sapiens, UniProt P17947 1-270)
In short: as §1

SPIB = SPIB (Homo sapiens, UniProt Q01892 1-262)
In short: as §1

ELK3 = molecular target: T6, ELK3 (Homo sapiens, UniProt P41970 1-407)
T6 sequence: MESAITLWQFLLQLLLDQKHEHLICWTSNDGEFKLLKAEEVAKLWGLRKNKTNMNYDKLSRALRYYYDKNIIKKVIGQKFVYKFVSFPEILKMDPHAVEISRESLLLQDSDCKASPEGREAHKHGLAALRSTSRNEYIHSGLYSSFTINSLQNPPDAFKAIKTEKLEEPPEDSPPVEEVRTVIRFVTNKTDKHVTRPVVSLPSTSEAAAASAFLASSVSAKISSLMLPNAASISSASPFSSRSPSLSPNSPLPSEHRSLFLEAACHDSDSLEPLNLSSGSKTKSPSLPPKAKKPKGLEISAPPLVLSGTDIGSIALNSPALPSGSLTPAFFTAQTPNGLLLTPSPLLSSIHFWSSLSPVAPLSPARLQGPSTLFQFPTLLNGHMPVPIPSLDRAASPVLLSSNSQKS
In short: as §1

Chain of SPIB (Q01892 whole entry): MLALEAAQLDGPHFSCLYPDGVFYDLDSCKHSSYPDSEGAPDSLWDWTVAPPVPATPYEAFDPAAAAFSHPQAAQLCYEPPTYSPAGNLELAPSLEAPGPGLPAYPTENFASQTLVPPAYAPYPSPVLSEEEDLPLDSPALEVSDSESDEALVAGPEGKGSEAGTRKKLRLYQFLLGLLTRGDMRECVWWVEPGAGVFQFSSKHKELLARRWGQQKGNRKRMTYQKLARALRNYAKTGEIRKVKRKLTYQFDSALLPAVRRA
Chain of ELF1 (P32519 whole entry): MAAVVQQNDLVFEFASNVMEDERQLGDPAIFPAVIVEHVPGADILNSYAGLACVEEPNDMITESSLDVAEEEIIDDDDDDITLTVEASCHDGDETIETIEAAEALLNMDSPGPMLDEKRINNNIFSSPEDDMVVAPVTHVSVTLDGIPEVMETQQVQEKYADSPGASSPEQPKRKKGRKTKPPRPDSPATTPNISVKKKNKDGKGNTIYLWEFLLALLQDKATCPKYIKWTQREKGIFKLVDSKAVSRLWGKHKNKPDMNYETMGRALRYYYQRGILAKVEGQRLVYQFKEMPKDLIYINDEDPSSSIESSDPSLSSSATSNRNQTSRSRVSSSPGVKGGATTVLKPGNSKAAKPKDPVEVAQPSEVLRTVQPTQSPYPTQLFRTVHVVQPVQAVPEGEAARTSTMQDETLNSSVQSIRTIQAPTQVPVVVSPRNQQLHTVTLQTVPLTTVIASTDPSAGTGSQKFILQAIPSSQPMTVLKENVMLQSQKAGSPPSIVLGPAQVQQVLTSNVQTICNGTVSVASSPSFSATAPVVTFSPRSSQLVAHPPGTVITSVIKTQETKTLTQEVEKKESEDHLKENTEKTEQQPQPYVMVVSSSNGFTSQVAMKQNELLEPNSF

GTTTGA
binding signal (FLI1): 1.29 fold enrichment (6-mer frequency, TF over GST control)
binding signal (ELK1): 1.19 fold enrichment (6-mer frequency, TF over GST control)
binding signal (GABPA): 1.36 fold enrichment (6-mer frequency, TF over GST control)
binding signal (ERG): 1.12 fold enrichment (6-mer frequency, TF over GST control)
binding signal (ELF1): 1.16 fold enrichment (6-mer frequency, TF over GST control)
binding signal (EHF): 1.06 fold enrichment (6-mer frequency, TF over GST control)
binding signal (SPI1): 1.23 fold enrichment (6-mer frequency, TF over GST control)
binding signal (SPIB): 1.16 fold enrichment (6-mer frequency, TF over GST control)
binding signal (ELK3): 1.12 fold enrichment (6-mer frequency, TF over GST control)
